Results published in PubChem BioAssay AID1159580 (chemical genetic matrix, 2015).
Where “and” joins values, the source holds several entries; their conditions need not be identical. Equal entries are not always repeated. The whole screen tested about 5,500 compounds, of which about 2,000 (36%) were called active. Inconclusive results (about 18%) are left out. Rule as the data show it: active = normalized growth mostly below about 0.91 (no sharp cut-off); inconclusive = no clear call, values can overlap the other calls; inactive = mostly above about 0.92. Some of the results follow.

Experiment: chemical genetic growth profiling, strain panel (AID 1159580);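 also: tested at 20 µM; growth read once vehicle control cultures reached saturation at 30 °C; 1 = growth at the plate median or of vehicle wells; lower values mean less growth of the strain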
Conditions: S. cerevisiae deletion strains, growth OD

O=C(/C=C/c1ccccc1)c1ccc(O)cc1
normalized growth (locus YAL013W, strain DEP1, stronger effect = lower value): 0.736 (active) | normalized growth (locus YAL021C, strain ccr4, stronger effect = lower value): 0.633 (active) | normalized growth (locus YAL026C, strain drs2, stronger effect = lower value): 0.192 (active) | normalized growth (locus YAL030W, strain snc1, stronger effect = lower value): 0.247 (active) | normalized growth (locus YBL061C, strain skt5, stronger effect = lower value): 0.263 (active) | normalized growth (locus YBR009C, strain hhf1, stronger effect = lower value): 0.0771 (active) | normalized growth (locus YBR021W, strain FUR4, stronger effect = lower value): 0.891 (inactive) | normalized growth (locus YBR023C, strain chs3, stronger effect = lower value): 0.399 (active) | normalized growth (locus YBR171W, strain sec66, stronger effect = lower value): 0.112 (active) | normalized growth (locus YBR229C, strain ROT2, stronger effect = lower value): 0.887 (active) | normalized growth (locus YBR231C, strain swc5, stronger effect = lower value): 0.315 (active) | normalized growth (locus YBR279W, strain paf1, stronger effect = lower value): 0.494 (active) | normalized growth (locus YCL011C, strain gbp2, stronger effect = lower value): 0.1 (active) | normalized growth (locus YCL016C, strain dcc1, stronger effect = lower value): 0.2 (active) | normalized growth (locus YCL029C, strain bik1, stronger effect = lower value): 0.831 (active) | normalized growth (locus YCL061C, strain MRC1, stronger effect = lower value): 0.102 (active) | normalized growth (locus YCL069W, strain vba3, stronger effect = lower value): 0.218 (active) | normalized growth (locus YCR088W, strain abp1, stronger effect = lower value): 0.157 (active) | normalized growth (locus YDL005C, strain med2, stronger effect = lower value): 0.64 (active) | normalized growth (locus YDL035C, strain GPR1, stronger effect = lower value): 0.723 (active) | normalized growth (locus YDL040C, strain nat1, stronger effect = lower value): 0.706 (active) | normalized growth (locus YDL074C, strain BRE1, stronger effect = lower value): 0.593 (active) | normalized growth (locus YDL101C, strain DUN1, stronger effect = lower value): 0.618 (active) | normalized growth (locus YDL134C, strain PPH21, stronger effect = lower value): 0.661 (active) | normalized growth (locus YDL185W, strain tfp1, stronger effect = lower value): 0.817 (active) | normalized growth (locus YDL192W, strain arf1, stronger effect = lower value): 0.726 (active) | normalized growth (locus YDR001C, strain nth1, stronger effect = lower value): 0.316 (active) | normalized growth (locus YDR069C, strain doa4, stronger effect = lower value): 0.742 (active) | normalized growth (locus YDR101C, strain arx1, stronger effect = lower value): 0.88 (active) | normalized growth (locus YDR137W, strain rgp1, stronger effect = lower value): 0.198 (active) | normalized growth (locus YDR150W, strain NUM1, stronger effect = lower value): 0.87 (active) | normalized growth (locus YDR159W, strain sac3, stronger effect = lower value): 0.26 (active) | normalized growth (locus YDR162C, strain NBP2, stronger effect = lower value): 0.182 (active) | normalized growth (locus YDR195W, strain ref2): 0.22 (active) | normalized growth (locus YDR297W, strain sur2, stronger effect = lower value): 0.19 (active) | normalized growth (locus YDR318W, strain mcm21, stronger effect = lower value): 0.788 (active) | normalized growth (locus YDR334W, strain swr1, stronger effect = lower value): 0.185 (active) | normalized growth (locus YDR335W, strain msn5, stronger effect = lower value): 0.16 (active) | normalized growth (locus YDR388W, stronger effect = lower value): 0.863 (active) | normalized growth (locus YDR392W, strain spt3, stronger effect = lower value): 0.0785 (active) | normalized growth (locus YDR502C, strain sam2, stronger effect = lower value): 0.758 (active) | normalized growth (locus YEL003W, strain gim4, stronger effect = lower value): 0.0639 (active) | normalized growth (locus YEL037C, strain rad23, stronger effect = lower value): 0.602 (active) | normalized growth (locus YEL061C, strain CIN8 (second series), stronger effect = lower value): 0.0689 (active) | normalized growth (locus YEL061C, strain CIN8, stronger effect = lower value): 0.506 (active) | normalized growth (locus YER015W, strain faa2, stronger effect = lower value): 0.264 (active) | normalized growth (locus YER016W, strain bim1, stronger effect = lower value): 0.176 (active) | normalized growth (locus YER110C, stronger effect = lower value): 0.89 (active) | normalized growth (locus YER111C, strain swi4, stronger effect = lower value): 0.124 (active) | normalized growth (locus YER155C, strain BEM2 (second series), stronger effect = lower value): 0.093 (active) | normalized growth (locus YER155C, strain BEM2, stronger effect = lower value): 0.568 (active) | normalized growth (locus YER167W, strain BCK2, stronger effect = lower value): 0.74 (active) | normalized growth (locus YFR010W, strain ubp6, stronger effect = lower value): 0.648 (active) | normalized growth (locus YGL078C, strain dbp3, stronger effect = lower value): 0.926 (inactive) | normalized growth (locus YGL086W, strain mad1, stronger effect = lower value): 0.733 (active) | normalized growth (locus YGL167C, strain pmr1, stronger effect = lower value): 0.83 (active) | normalized growth (locus YGL173C, strain kem1, stronger effect = lower value): 0.403 (active) | normalized growth (locus YGL227W, strain vid30, stronger effect = lower value): 0.0651 (active) | normalized growth (locus YGL240W, strain doc1, stronger effect = lower value): 0.358 (active) | normalized growth (locus YGL248W, strain PDE1, stronger effect = lower value): 0.716 (active) | normalized growth (locus YGL253W, strain hxk2, stronger effect = lower value): 0.177 (active) | normalized growth (locus YGR078C, strain PAC10, stronger effect = lower value): 0.429 (active) | normalized growth (locus YGR135W, strain pre9, stronger effect = lower value): 0.771 (active) | normalized growth (locus YGR229C, strain SMI1, stronger effect = lower value): 0.253 (active) | normalized growth (locus YGR252W, strain gcn5, stronger effect = lower value): 0.648 (active) | normalized growth (locus YHR013C, strain ard1, stronger effect = lower value): 0.353 (active) | normalized growth (locus YHR027C, strain rpn1, stronger effect = lower value): 0.51 (active) | normalized growth (locus YHR030C, strain SLT2, stronger effect = lower value): 0.38 (active) and 0.945 (inactive) | normalized growth (locus YHR079C, strain IRE1 (second series), stronger effect = lower value): 0.494 (active) | normalized growth (locus YHR079C, strain IRE1, stronger effect = lower value): 0.788 (active) | normalized growth (locus YHR094C, strain hxt1, stronger effect = lower value): 0.944 (inactive) | normalized growth (locus YHR129C, strain ARP1, stronger effect = lower value): 0.635 (active) | normalized growth (locus YHR142W, strain chs7, stronger effect = lower value): 0.113 (active) | normalized growth (locus YHR200W, strain rpn10, stronger effect = lower value): 0.898 (active) | normalized growth (locus YIL066C, strain RNR3, stronger effect = lower value): 0.515 (active) | normalized growth (locus YIL073C, strain SPO22, stronger effect = lower value): 0.7 (inactive) | normalized growth (locus YIL125W, strain kgd1, stronger effect = lower value): 0.931 (active) | normalized growth (locus YIR030C, strain dcg1, stronger effect = lower value): 0.853 (active) | normalized growth (locus YJL092W, strain hpr5, stronger effect = lower value): 0.299 (active) | normalized growth (locus YJL095W, strain BCK1 (second series), stronger effect = lower value): 0.0714 (active) | normalized growth (locus YJL095W, strain BCK1, stronger effect = lower value): 0.205 (active) and 0.945 (inactive) | normalized growth (locus YJL115W, strain asf1, stronger effect = lower value): 0.444 (active) | normalized growth (locus YJL129C, strain trk1, stronger effect = lower value): 0.209 (active) | normalized growth (locus YJL134W, strain LCB3, stronger effect = lower value): 0.93 (inactive) | normalized growth (locus YJL154C, strain vps35, stronger effect = lower value): 0.678 (active) | normalized growth (locus YJL164C, strain tpk1, stronger effect = lower value): 0.162 (active) | normalized growth (locus YJL166W, strain qcr8, stronger effect = lower value): 0.0857 (active) | normalized growth (locus YJL168C, strain set2, stronger effect = lower value): 0.913 (active) | normalized growth (locus YJL187C, strain SWE1 (second series), stronger effect = lower value): 0.697 (active) | normalized growth (locus YJR043C, strain POL32, stronger effect = lower value): 0.597 (active) | normalized growth (locus YJR066W, strain TOR1, stronger effect = lower value): 0.883 (inactive)
